From PubChem BioAssay (NCI)
This is part of a sample that, as a whole, favours compounds with a hit. Of some 79,000 tested, about 15% had one in any assay. Cut-off read from the data, not from the text of the source: active = growth inhibition above about 70%; inactive = the rest.

How the values were obtained:
[1] = NCI Yeast Anticancer Drug Screen. Data for the rad50 strain (AID 155);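 note: 0% = growth of vehicle-only cultures of the same strain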; settings: S. cerevisiae rad50 strain growth inhibition; at 50.0 µM; stronger effect = higher value
Summary of the method: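 Cells are treated with compound, grown, and their growth is then scored against vehicle-only cultures of the same repair-deficient yeast strain.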

[2] = NCI Yeast Anticancer Drug Screen. Data for the mec2-1 strain (AID 157); settings: S. cerevisiae mec2-1 strain, at 50.0 µM, stronger effect = higher value
Summary of the method: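 Test agents were screened against the mec2-1 yeast strain, with defined DNA repair or cell cycle alteration. Growth was scored as inhibition against vehicle-only controls.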

[3] = NCI Yeast Anticancer Drug Screen. Data for the sgs1 mgt1 strain (AID 161);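 note: 0% = growth of cultures given vehicle only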; settings: S. cerevisiae sgs1 mgt1 strain, at 50.0 µM, stronger effect = higher value
Summary of the method: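 Mutant yeast exposed to compound; growth scored against vehicle-only wells.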

[4] = NCI Yeast Anticancer Drug Screen. Data for the cln2 rad14 strain (AID 165);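 note: 0% = growth equal to vehicle treated cultures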; settings: S. cerevisiae cln2 rad14 strain, at 50.0 µM, stronger effect = higher value
Summary of the method: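 Growth of compound-exposed yeast (cln2 rad14 genotype) measured and expressed as inhibition relative to vehicle.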

[5] = NCI Yeast Anticancer Drug Screen. Data for the bub3 strain (AID 167); settings: S. cerevisiae bub3 mutant strain, at 50.0 µM, stronger effect = higher value
Summary of the method: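 Part of a panel of yeast mutants defective in DNA damage repair or cell cycle regulation. Each strain is grown with compound, and inhibition is calculated relative to solvent-treated cultures.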

[6] = NCI Yeast Anticancer Drug Screen. Data for the mlh1 rad18 strain (AID 175); settings: S. cerevisiae mlh1 rad18 strain growth inhibition; at 50.0 µM; stronger effect = higher value
Summary of the method: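 In this whole-cell yeast screen, a strain with altered DNA damage repair is challenged with compound, and its growth is measured against matched vehicle-treated controls.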

Measured: growth inhibition

O=C1Nc2ccccc2/C1=C\c1ccccc1O
inactive: [1] 25.2% | [2] -1.75% | [3] 12.2% | [4] 6.8% | [5] 17.4% | [6] 23.4%

N=C(N)c1nn(C2OC(CO)C(O)C2O)c2nc[nH]c(=O)c12 (stereo not drawn)
inactive: [1] 0.75% | [2] -9.5% | [3] 10.2% | [4] 17.6% | [5] 5.7% | [6] 27.1%

COc1cc(CC#N)c([N+](=O)[O-])cc1OC
inactive: [1] -3.15% | [2] -22.1% | [3] -12.8% | [4] -39% | [5] -14.2% | [6] 0.4%

C=C(C)COc1ccc(C(C)(C)C)cc1
inactive: [1] 18.1% | [2] 16.7% | [3] 11.1% | [4] 8.1% | [5] 17.6% | [6] 12%

Nc1cc2c(cc1Cl)C(=O)c1ccccc1C2=O
inactive: [1] 32.4% | [2] 16.6% | [3] 9.75% | [4] -63.6% | [5] 38.4% | [6] 1.35%

Nc1ncnc(Nc2ccccc2)n1
inactive: [1] -6.05% | [2] -28.1% | [3] -4.1% | [4] 15.1% | [5] -5.8% | [6] 7.1%

Cc1ccc2nc(-c3ccc(N=Cc4ccccc4O)cc3)sc2c1
inactive: [1] 17.7% | [2] 12.9% | [3] 6.5% | [4] -6% | [5] 27.9% | [6] 12.3%

CC(C)(CC(=O)O)CC(=O)O
inactive: [1] 14.4% | [2] 1.15% | [3] 0% | [4] 23.8% | [5] 16.1% | [6] 14.8%

C=CCS(C)(=O)=O
inactive: [1] -13.8% | [2] -18.6% | [3] -11.8% | [4] 5.7% | [5] -0.8% | [6] -3.65%

CCCC(=O)CC(=O)c1ccccc1
inactive: [1] 7.75% | [2] 10.4% | [3] -3.75% | [4] -13.6% | [5] 5.85% | [6] 4.4%

N#CCCN1C(=O)CCC1C(=O)O (stereo not drawn)
inactive: [1] 7.75% | [2] -11.2% | [3] 10.1% | [4] -6.15% | [5] -3.1% | [6] 13.3%

O=S(=O)(O)C(C(I)I)S(=O)(=O)O
inactive: [1] -0.15% | [2] -19.8% | [3] -3.35% | [4] -34.5% | [5] -6.85% | [6] -7.6%

Cc1ccc([N+](=O)[O-])c(C)n1
inactive: [1] 19.1% | [2] -23.1% | [3] 6.2% | [4] 27.1% | [5] -4.4% | [6] 23.4%

CCOC(=O)/C(C)=C\c1ccc(OC)c(OC)c1
inactive: [1] -2.15% | [2] -11.2% | [3] 25.9% | [4] -34% | [5] 18.4% | [6] 18.9%

CCOc1ccc(C(=O)O)cc1
inactive: [1] 34.8% | [2] -12.8% | [3] -1.65% | [4] 4.85% | [5] 8.2% | [6] 31.1%

CC1(C)C2CCC1(C)C1(C2)OCCS1 (stereo not drawn)
inactive: [1] 24.8% | [2] -5.25% | [3] 1% | [4] 11.2% | [5] 1.05% | [6] -7.65%

CS(=O)CC(=N\O)/C(CS(C)=O)=N\O (stereo not drawn)
inactive: [1] 9.7% | [2] -4.45% | [3] 4.5% | [4] -8.85% | [5] -2.8% | [6] 9.2%

COc1ccc(C(=O)C(=O)c2ccccc2)cc1
inactive: [1] 26.6% | [2] 34.1% | [3] 31.9% | [4] 1.85% | [5] 11.1% | [6] 33.5%

CC(=O)C1C(=O)C(=O)N(c2ccc(Cl)c(Cl)c2)C1=O (stereo not drawn)
inactive: [1] -22.1% | [2] -21% | [3] -2.35% | [4] -14.4% | [5] -9.5% | [6] -24.9%

CC(=O)c1cccc(O)c1
inactive: [1] 5.8% | [2] -8.85% | [3] 6.65% | [4] 1.1% | [5] -5.1% | [6] 17.7%

CCc1ccccc1C(=O)N(CC)CC
inactive: [1] -14.8% | [2] 18.4% | [3] 16.6% | [4] 32% | [5] -16.1% | [6] -6.65%

CCOc1ccccc1NC(=O)CCl
inactive: [1] 16.4% | [2] 3.2% | [3] 8.6% | [4] -5.2% | [5] 18.9% | [6] 39.9%

S=C(NCc1ccccc1)N1CCC(CCCC2CCN(C(=S)NCc3ccccc3)CC2)CC1
inactive: [1] -9.45% | [2] -32.1% | [3] -3.6% | [4] 6% | [5] 2.85% | [6] -7.35%

C/C(O)=C(/C=N\C(=S)Nc1ccc(S(=O)(=O)Nc2nccs2)cc1)C(=O)Nc1ccccc1C
inactive: [1] -14.3% | [2] 8.1% | [3] 15.3% | [4] 32.8% | [5] 7.65% | [6] -18.8%

C#CC(O)c1ccccc1 (stereo not drawn)
inactive: [1] -2.4% | [2] -15.3% | [3] 13.1% | [4] -11.6% | [5] 0.9% | [6] -0.65%

c1ccc2c(NCCCN3CCN(CCCNc4c5ccccc5nc5ccccc45)CC3)c3ccccc3nc2c1
inactive: [1] 23.9% | [2] 4.6% | [3] 11.1% | [4] -0.25% | [5] 22.2% | [6] 14.9%

COC(CCCl)c1ccc(Cl)cc1 (stereo not drawn)
inactive: [1] 4.7% | [2] -43% | [3] -10.8% | [4] -4.5% | [5] -5.35% | [6] 26.8%

CCCCn1cnc2c(=O)[nH]cnc21
inactive: [1] 3.2% | [2] 2.25% | [3] -5.15% | [4] -14.8% | [5] 8.95% | [6] 2.3%

C=C(c1ccc(N(C)C)cc1)c1ccc(N(C)C)cc1
inactive: [1] -0.95% | [2] -2.55% | [3] -3.05% | [4] -40.4% | [5] 9.5% | [6] -5.3%

CN(C)CCOC(=O)Nc1ccc(Cc2ccc(NC(=O)OCCN(C)C)cc2)cc1
inactive: [1] -2.1% | [2] -25.2% | [3] -1.75% | [4] 8.25% | [5] 8.7% | [6] 8.3%

Nc1ccccc1SC1CC(=O)N(c2ccc(Cl)c(Cl)c2)C1=O (stereo not drawn)
inactive: [1] -2.05% | [2] -21.6% | [3] 4.7% | [4] -15.9% | [5] 1.15% | [6] -5.4%

CC1CC2C3CCC4=CC(=O)CCC4(C)C3CCC2(C)C1(O)C(=O)CO (stereo not drawn)
inactive: [1] 2% | [2] -0.8% | [3] 9.1% | [4] -44% | [5] -14.3% | [6] -0.55%

NC(CO)(CO)c1ccccc1
inactive: [1] 34.4% | [2] 13.1% | [3] 10.5% | [4] 20% | [5] 17.5% | [6] 29.9%

C1=NCCc2ccccc21
inactive: [1] 0.55% | [2] 3% | [3] -8.25% | [4] -19.9% | [5] 2.05% | [6] 15.2%

Cc1ccc(OC(=O)c2ccccc2)cc1
inactive: [1] 9.3% | [2] -9.65% | [3] -18.6% | [4] -6.75% | [5] -8.6% | [6] -14.6%

CN(C)Cc1ccccn1
inactive: [1] 1.1% | [2] -17% | [3] -4.25% | [4] -5.75% | [5] -13.4% | [6] 2.55%

CSCC[C@@H]1C(=O)N(C)[C@H](C(C)(C)C)N1C(=O)c1ccccc1
inactive: [1] -0.9% | [2] -12.4% | [3] -7.05% | [4] 0.6% | [5] 44.7% | [6] -13.4%

CC(C)=CCC[C@@H](C)[C@H]1CC[C@@]2(C)C3=C(CC[C@]12C)[C@@]1(C)CC[C@H](O)C(C)(C)[C@@H]1CC3
inactive: [1] 12.7% | [2] -24.8% | [3] 21.8% | [4] 9.85% | [5] 11.7% | [6] -7.3%

CCCCOC(=O)c1ccccc1O
inactive: [1] 9.35% | [2] -0.8% | [3] -13.8% | [4] -3.05% | [5] 0.85% | [6] 20.5%

O=C(O)c1ccc([N+](=O)[O-])cc1S(=O)(=O)O
inactive: [1] -21.6% | [2] -6.8% | [3] -24.3% | [4] -22.9% | [5] -8.4% | [6] -4.55%

Clc1cccc(Cl)c1CSc1nc2ccccc2n2cccc12
inactive: [1] -13.3% | [2] -26.8% | [3] 5.2% | [4] 17.6% | [5] -29.9% | [6] -19%

CCOC(=O)c1c[nH][nH]c1=O
inactive: [1] -9.05% | [2] -8.45% | [3] -3.55% | [4] -18.2% | [5] 7.85% | [6] 5.8%

NC(=S)N/N=C/c1ccc(Cl)cc1
inactive: [1] 47.5% | [2] 23.8% | [3] 41.5% | [4] 13.4% | [5] 22.9% | [6] 46.9%
